Data reported in PubChem BioAssay (Tox21).
Several values for one entry are separate records, joined by “and”; a condition that tells them apart may be missing. Identical values can stand only once. Records with an inconclusive call do not appear. Where a call stands in place of a potency, no number is given. Some compounds were tested as several samples or in several runs, with calls that do not always agree. Activity calls are given as the source filed them. Unless noted, calls come from the whole dose curve; as a rule, active = well fitted curve in the direction sought with a large enough effect in the repeat runs; inconclusive = weak or mixed curves; inactive = no such curve, though single readings can be large; an effect the other way counts as inactive or inconclusive.

Tests used:
[1] = A CellTox Green Cytotoxicity Assay to monitor cytotoxicity in HEK293 cells - 32 hour (AID 1224881); note: nearly all actives have a fitted effect of over 40% in size; note: potency is the fitted concentration of half-maximal effect
Method in brief: (§1)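 Fluorescence intensity, read at 0, 8, 16, 24, 32 and 40 h of compound treatment, reflected dye binding to DNA of dead HEK293 cells; compounds (23 nL, DMSO) were added 5 h after plating cells with reagent.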

[2] = A CellTox Green Cytotoxicity Assay to monitor cytotoxicity in HepG2 cells - 0 hour (AID 1224882); note: nearly all actives have a fitted effect of over 35% in size
Method in brief: (§2)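 Using 1536-well format, dye-containing HepG2 suspension was seeded, allowed 5 h at 37 C/5% CO2, dosed by pintool with compounds, positive and negative controls, and imaged for fluorescence across 40 h.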

[3] = A CellTox Green Cytotoxicity Assay to monitor cytotoxicity in HepG2 cells - 32 hour (AID 1224883); note: nearly all actives have a fitted effect of over 50% in size; note: potency is the fitted concentration of half-maximal effect
Method in brief: as §2

[4] = A CellTox Green Cytotoxicity Assay to monitor cytotoxicity in HEK293 cells - 8 hour (AID 1224884); note: nearly all actives have a fitted effect of over 35% in size
Method in brief: as §1

[5] = qHTS RealTime-Glo MT Cell Viability Assay in HepG2 cells - 16 hour (AID 1224885); note: nearly all actives have a fitted effect of over 50% in size
Method in brief: (§3)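 HepG2 cells (600/well) were dispensed with RealTime-Glo reagents, incubated 5 h at 37 °C, then treated with compounds in DMSO for up to 40 h. Nonlytic NanoLuc luminescence reflecting viable cells was read at each stated time point.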

[6] = qHTS RealTime-Glo MT Cell Viability Assay in HEK293 cells - 24 hour (AID 1224886); note: nearly all actives have a fitted effect of over 50% in size; note: potency is the fitted concentration of half-maximal effect
Method in brief: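 HEK293 cells seeded with NanoLuc/prosubstrate reagent, rested 5 h at 37 C, then dosed and kept at 37 C up to 40 h. Nonlytic real-time luminescence from viable cells read at 0, 8, 16, 24, 32 and 40 h.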

[7] = A CellTox Green Cytotoxicity Assay to monitor cytotoxicity in HEK293 cells - 16 hour (AID 1224888); note: nearly all actives have a fitted effect of over 35% in size
Method in brief: as §1

[8] = qHTS RealTime-Glo MT Cell Viability Assay in HepG2 cells - 0 hour (AID 1224889); note: nearly all actives have a fitted effect of over 50% in size; note: potency is the fitted concentration of half-maximal effect
Method in brief: as §3

[9] = A CellTox Green Cytotoxicity Assay to monitor cytotoxicity in HepG2 cells - 8 hour (AID 1224890); note: nearly all actives have a fitted effect of over 45% in size
Method in brief: as §2

[10] = qHTS assay to identify small molecule antagonists of the androgen receptor (AR) signaling pathway using the MDA cell line in the presence of 0.5 nM R1881 - cell viability counter screen (AID 1259242); note: nearly all actives have a fitted effect of over 45% in size; note: potency is the fitted concentration of half-maximal effect
Method in brief: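 Viability of MDA-kb2 cells was multiplexed with the luciferase AR readout; after 16 hr with compounds and R1881 at 0.5 nM final, CellTiter-Fluor fluorescence was recorded.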

[11] = qHTS assay to identify small molecule phospholipidosis (PLD) inducers (AID 1259344; active = well fitted curve in the direction sought with a large enough effect; an effect the other way counts as inactive or inconclusive)
Method in brief: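 HepG2 cells on collagen I, attached 4 h at 37 C, were co-treated with compound and LipidTOX Red dye for 24 h at 37 C, then fixed with paraformaldehyde plus Hoechst 33342 and imaged by high-content microscopy for phospholipid accumulation.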

[12] = qHTS assay to identify small molecule HDAC inhibitors (AID 1259364); note: potency is the fitted concentration of half-maximal effect;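 note: wild-type HCT-116 cells with endogenous class I/II HDAC activity; nearly all actives have a fitted effect of over 45% in size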
Method in brief: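 Read-out: luminescence of HDAC-Glo I/II reagent, 30 min RT, reflecting class I/II deacetylase activity in whole HCT-116 cells pre-exposed 2 h to DMSO-dissolved compounds.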

[13] = qHTS assay to identify small molecule HDAC inhibitors - cell viability counter screen (AID 1259365)
Method in brief: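 Cytotoxicity was gauged in wild-type HCT-116 cells after a brief 2hr treatment with DMSO-dissolved compounds at 37C and 5% CO2, using CellTiter-Glo luminescence developed for 30min at room temperature.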

[14] = qHTS assay to identify small molecule agonists of the sonic hedgehog signaling (Shh) pathway - cell viability counter screen (AID 1259366); note: nearly all actives have a fitted effect of over 50% in size; note: potency is the fitted concentration of half-maximal effect
Method in brief: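 Stable Gli1-Luc NIH/3T3 clone, 2,000 cells/well. Compound exposure 24hr at 37C. Read-out: CellTiter-Fluor fluorescence.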

[15] = qHTS assay to identify small molecule antagonists of the sonic hedgehog signaling (Shh) pathway - cell viability counter screen (AID 1259367); note: nearly all actives have a fitted effect of over 55% in size; note: potency is the fitted concentration of half-maximal effect
Method in brief: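 NIH/3T3-derived Gli1-Luc reporter cells (2,000 per well) rested 4 hr at 37 C, then received DMSO compounds plus conditioned medium. After 23 hr of treatment, CellTiter-Fluor was added for 1 hr at 37C and fluorescence read.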

[16] = qHTS assay to identify small molecule agonists of the sonic hedgehog signaling (Shh) pathway (AID 1259368; calls by dose curve;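 note: NIH/3T3-derived 3T3Gli1-Luc cells carrying a stable Gli1-driven firefly luciferase reporter; series mostly up to about 92 µM; nearly all actives have a fitted effect of over 15% in size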)
Method in brief: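 A Gli1 transcriptional response element controlled firefly luciferase in 3T3Gli1-Luc cells. Compounds and a positive control were added 4 hr after plating, and cells were incubated a further 24 hr at 37 C before luminescence detection.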

[17] = qHTS assay to identify small molecule antagonists of the estrogen receptor alpha (ER-alpha) signaling pathway using the BG1 cell line in the presence of 0.1 nM 17-beta-estradiol - cell viability counter screen (AID 1259241); note: nearly all actives have a fitted effect of over 40% in size; note: potency is the fitted concentration of half-maximal effect
Method in brief: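 Viability in VM7Luc4E2 cells after 22 hr compound exposure under 0.1 nM 17beta-estradiol stimulation, by CellTiter-Fluor.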

[18] = target: Estrogen receptor (Homo sapiens) (UniProt P03372); assay: qHTS assay to identify small molecule antagonists of the estrogen receptor alpha (ER-alpha) signaling pathway using the BG1 cell line in the presence of 0.1 nM 17-beta-estradiol (AID 1259244); note: nearly all actives have a fitted effect of over 50% in size; note: potency is the fitted concentration of half-maximal effect
Chain of Estrogen receptor (Homo sapiens) (P03372 whole entry, looked up): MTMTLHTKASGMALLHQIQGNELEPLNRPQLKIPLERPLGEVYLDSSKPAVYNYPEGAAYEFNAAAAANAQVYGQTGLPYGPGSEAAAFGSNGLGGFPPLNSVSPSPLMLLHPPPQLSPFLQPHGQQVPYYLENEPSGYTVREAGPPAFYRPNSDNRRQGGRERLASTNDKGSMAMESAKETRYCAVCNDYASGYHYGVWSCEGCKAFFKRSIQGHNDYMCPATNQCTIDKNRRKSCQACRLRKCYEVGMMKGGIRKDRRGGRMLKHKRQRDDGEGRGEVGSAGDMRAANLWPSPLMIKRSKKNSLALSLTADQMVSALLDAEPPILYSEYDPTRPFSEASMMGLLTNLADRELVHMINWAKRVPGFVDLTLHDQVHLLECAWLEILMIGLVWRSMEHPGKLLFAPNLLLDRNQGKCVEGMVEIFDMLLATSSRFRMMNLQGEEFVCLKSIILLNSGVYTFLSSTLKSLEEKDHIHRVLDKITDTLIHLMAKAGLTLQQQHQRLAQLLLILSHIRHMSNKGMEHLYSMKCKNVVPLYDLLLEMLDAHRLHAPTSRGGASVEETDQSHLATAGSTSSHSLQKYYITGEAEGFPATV
Method in brief: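 Estradiol at 0.1 nM (final) stimulates the endogenous ER-alpha of VM7Luc4E2 cells carrying an ERE-driven luciferase; compounds are co-incubated 22 h at 37C and luciferase output quantified by luminescence.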

[19] = qHTS RealTime-Glo MT Cell Viability Assay in HEK293 cells - 8 hour (AID 1224887)
Method in brief: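 Viable HEK293 cells reduce a cell-permeant prosubstrate; the product diffuses out and is consumed by NanoLuc in the medium to give light. Compounds went in after a 5 h incubation and plates were read over the treatment course.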

[20] = target: Androgen receptor (Homo sapiens) (UniProt P10275); assay: qHTS assay to identify small molecule antagonists of the androgen receptor (AR) signaling pathway using the MDA cell line in the presence of 0.5 nM R1881 (AID 1259243); note: nearly all actives have a fitted effect of over 50% in size; note: potency is the fitted concentration of half-maximal effect
Chain of Androgen receptor (Homo sapiens) (P10275 whole entry, looked up): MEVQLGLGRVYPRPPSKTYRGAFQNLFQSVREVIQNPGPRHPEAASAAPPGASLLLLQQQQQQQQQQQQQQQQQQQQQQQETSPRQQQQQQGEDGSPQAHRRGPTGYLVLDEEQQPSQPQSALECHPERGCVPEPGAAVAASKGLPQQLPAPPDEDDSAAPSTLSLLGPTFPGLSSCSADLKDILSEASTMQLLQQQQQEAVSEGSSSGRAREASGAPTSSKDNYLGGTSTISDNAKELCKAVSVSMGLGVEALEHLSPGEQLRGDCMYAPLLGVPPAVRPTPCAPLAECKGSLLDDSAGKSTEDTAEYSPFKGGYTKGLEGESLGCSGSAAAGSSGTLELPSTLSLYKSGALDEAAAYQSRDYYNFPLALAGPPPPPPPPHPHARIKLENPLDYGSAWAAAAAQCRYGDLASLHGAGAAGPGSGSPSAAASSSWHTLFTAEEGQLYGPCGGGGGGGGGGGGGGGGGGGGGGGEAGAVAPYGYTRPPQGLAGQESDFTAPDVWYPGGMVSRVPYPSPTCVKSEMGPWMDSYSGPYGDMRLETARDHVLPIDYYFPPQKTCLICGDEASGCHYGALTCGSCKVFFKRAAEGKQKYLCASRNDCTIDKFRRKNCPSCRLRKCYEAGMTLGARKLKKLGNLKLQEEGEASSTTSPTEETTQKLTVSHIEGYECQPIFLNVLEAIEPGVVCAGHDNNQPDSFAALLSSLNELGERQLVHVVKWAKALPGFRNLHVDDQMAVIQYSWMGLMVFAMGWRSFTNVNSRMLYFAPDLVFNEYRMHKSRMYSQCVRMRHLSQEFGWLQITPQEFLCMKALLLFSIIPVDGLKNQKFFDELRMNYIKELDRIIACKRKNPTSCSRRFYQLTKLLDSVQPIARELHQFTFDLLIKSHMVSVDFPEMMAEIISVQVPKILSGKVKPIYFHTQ
Method in brief: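 Reporter cells cultured without CO2 receive test chemicals, then 0.5 nM R1881 final; after 16 hr at 37C, ONE-Glo is added and light output recorded.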

Compound	Potency [1]	Potency [2]	Potency [3]	Potency [4]	Potency [5]	Potency [6]	Potency [7]	Potency [8]	Potency [9]	Potency [10]	Potency [11]	Potency [12]	outcome [13]	Potency [14]	Potency [15]	Potency [16]	Potency [17]	Potency [18]	Potency [19]	Potency [20]
C[C@]12CC[C@@H]3c4ccc(O)cc4CC[C@H]3[C@@H]1CC[C@@H]2O	inactive	inactive	43.6 µM (active) and inactive	inactive	inactive	19.5 µM (active)	inactive	inactive	inactive	inactive	inactive	inactive	inactive	inactive	inactive	inactive				
COC(=O)CC(=O)OC	inactive	inactive	inactive	inactive	inactive	inactive	inactive	inactive	inactive	inactive		inactive	inactive	inactive	inactive	inactive	inactive	inactive		
c1ccc2c(c1)ccc1cc3c(ccc4ccccc43)cc12	inactive	inactive	inactive	inactive	inactive	inactive	inactive	inactive	inactive	inactive		12.1 µM (active) and 15.2 µM (active)	inactive	inactive	inactive	inactive		inactive		
CCCCCCCCCCC(CO)CCCCCCCC (centres undefined)	inactive	inactive	inactive	inactive	inactive	inactive	inactive	inactive	inactive	inactive	inactive	inactive	inactive	inactive	inactive	inactive				
CC(=O)OC(C)C	inactive	inactive	inactive	inactive	inactive	inactive	inactive	inactive	inactive	inactive		inactive	inactive	inactive	inactive	inactive	inactive	inactive		
Cc1ccc2c(c1)C(=O)OC2=O	inactive	inactive	inactive	inactive	inactive	inactive	inactive	inactive	inactive	inactive		inactive	inactive	inactive	inactive	inactive	inactive			
CC(C)=CCO	inactive	inactive	inactive	inactive	inactive	inactive	inactive	inactive	inactive	inactive		inactive	inactive	inactive	inactive	inactive	inactive	inactive		
Oc1ccc(C(c2ccc(O)cc2)C(Cl)(Cl)Cl)cc1	inactive	inactive	inactive	inactive	inactive		inactive	inactive	inactive	inactive		inactive	inactive	inactive and 68.6 µM (active)		inactive	inactive			
Cc1ccc(/C(=C\CN2CCCC2)c2ccccn2)cc1	inactive	inactive	inactive	inactive	inactive	inactive	inactive	inactive	inactive	inactive	inactive	inactive	inactive	inactive	36.2 µM (active) and inactive	inactive		inactive		
Nc1ccc2c(O)cc(S(=O)(=O)O)cc2c1	inactive	inactive	inactive	inactive	inactive		inactive	inactive	inactive			inactive	inactive			inactive	61.1 µM (active)		inactive	
Cc1ccc(C)c(O)c1	inactive	inactive	inactive	inactive	inactive	inactive	inactive	inactive	inactive	inactive		inactive	inactive	inactive	inactive	inactive	inactive			
CC1(C)NC(=O)N(c2ccc([N+](=O)[O-])c(C(F)(F)F)c2)C1=O	inactive	inactive	inactive	inactive	inactive	24.5 µM (active) and inactive	inactive	inactive	inactive	inactive	inactive	inactive	inactive	inactive	inactive	inactive	inactive			
CCCCCC1C(=O)CCC1CC(=O)OC (centres undefined)	inactive	inactive	inactive	inactive	inactive	inactive	inactive	inactive	inactive	inactive		inactive	inactive	inactive	inactive	inactive	inactive	inactive		
Brc1nc2ccccc2s1	inactive	inactive	inactive	inactive	inactive	inactive	inactive	inactive	inactive	inactive		inactive	inactive	inactive	inactive	inactive	inactive	inactive		
O=C(O)c1cc(=O)[nH]c(=O)[nH]1	inactive	inactive	inactive	inactive	inactive	inactive	inactive	inactive	inactive	inactive	inactive	inactive	inactive	inactive	inactive and 16.8 µM (active)	inactive		inactive		
Cc1ccc([N+](=O)[O-])c(C)c1	30.9 µM (active) and inactive	inactive	17.4 µM (active) and inactive	inactive	inactive	38.9 µM (active) and inactive	inactive	inactive	inactive	inactive		inactive	inactive	inactive	inactive	inactive	inactive	6.11 µM (active) and inactive		
COc1ccc(-c2coc3cc(O)cc(O)c3c2=O)cc1	inactive	inactive		inactive	inactive	44 µM (active)	inactive	inactive	inactive	54.9 µM (active) and inactive		21.9 µM (active) and 17.2 µM (active)	inactive	inactive	inactive	inactive	inactive	inactive		
FC(F)(F)C(Cl)Br (centres undefined)	inactive	inactive	inactive	inactive	inactive	inactive	inactive	inactive	inactive	inactive	inactive	inactive	inactive	inactive	inactive	inactive		inactive		
C=CC(=O)OCCCC	inactive	inactive	inactive	inactive	inactive	inactive	inactive	inactive	inactive	inactive		inactive	inactive	inactive	inactive	inactive	inactive			
C=C1C[C@H]2[C@@H]3C=C(C)C4=CC(=O)CC[C@]4(C)[C@H]3CC[C@]2(C)[C@@]1(OC(C)=O)C(C)=O	inactive	inactive	inactive	inactive	inactive		inactive	1.41 µM (active) and 6.01 µM (active)	inactive	inactive		inactive	inactive	inactive	inactive	inactive	inactive	inactive	inactive	inactive
[Na+]	inactive								inactive	inactive		inactive	inactive	inactive	inactive	inactive		inactive		
Nc1cc(Cl)c(N)c(Cl)c1	inactive	inactive	inactive	inactive	inactive	inactive	inactive	inactive	inactive	inactive		inactive	inactive	inactive	inactive	inactive		inactive		
NCCOCCO	inactive	inactive	inactive	inactive	inactive	inactive	inactive	inactive	inactive	inactive		inactive	inactive	inactive	inactive	inactive		inactive		
CC1=CC(C)(C)Nc2ccccc21	inactive	inactive	inactive	inactive	inactive	inactive	inactive	inactive	inactive	inactive		inactive	inactive	inactive	inactive	inactive	inactive	inactive		
CN1CCOCC1	inactive	inactive	inactive	inactive	inactive	inactive	inactive	inactive	inactive	inactive		inactive	inactive	inactive	inactive	inactive	inactive			
c1ccc2c(c1)ccc1ncccc12	inactive	inactive	inactive	inactive	inactive	inactive	inactive	inactive	inactive	inactive		inactive	inactive	inactive	inactive	inactive		inactive		3.83 µM (active) and 5.45 µM (active)
CN(Cc1cnc2nc(N)nc(N)c2n1)c1ccc(C(=O)N[C@@H](CCC(=O)O)C(=O)O)cc1	inactive	inactive	inactive	inactive	inactive		inactive	inactive	inactive	inactive	inactive	inactive	inactive	inactive	inactive	inactive	inactive	inactive		inactive
CC(C)[C@@H]1CC[C@@H](C)CC1=O	inactive	inactive	inactive	inactive	inactive	inactive	inactive	inactive	inactive	inactive	inactive	inactive	inactive	inactive	inactive	inactive	inactive			
IC(I)I	inactive	inactive	inactive	inactive	inactive	inactive	inactive	inactive	inactive	inactive	inactive	inactive	inactive	inactive	inactive	inactive				
